Sampled rows, rich in hits. Any-hit rate of the full collection: about 21%.
CHX counter: Cycloheximide Counterscreen for Small Molecule Inhibitors of Shiga Toxin; cell reporter, cycloheximide protein synthesis inhibition counterscreen; max response, %; 300,000 tested, 12% active; AID 2314, 2010; in the data active means max response mostly above about 13%, no sharp cut-off; inactive means mostly below about 14%; further: read at 38.3 µM for the half of the compounds with a filed dose
Pf growth 96h: Primary qHTS for delayed death inhibitors of the malarial parasite plastid, 96 hour incubation; P. falciparum luciferase reporter growth, 96 h; Potency, µM (doses to about 28.7 µM), most hits filed as inhibitors; 320,000 tested, 6.9% active
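Two-generation exposure (96 h) targets delayed-death phenotype. Reporter parasites carrying integrated firefly luciferase, in red cells at 2% hematocrit and 0.05% parasitemia final, kept at 37 C, 5% CO2; luminescence loss indicates inhibition.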
Pf growth 48h: Primary qHTS for delayed death inhibitors of the malarial parasite plastid, 48 hour incubation; P. falciparum luciferase growth in erythrocytes, 48 h; Potency, µM (series often up to 28.7 µM), hits mostly inhibitors; 310,000 tested, 5.9% active
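Parasite viability was followed by luminescence of a genomically integrated firefly luciferase. Cultures held 0.1% parasitemia at 2% hematocrit (final), incubated under 5% CO2 at 37 C.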
Shiga inhibitor: A qHTS for Small Molecule Inhibitors of Shiga Toxin. 290,000 tested, 9.2% active. inhibition, % at 38.7 µM. Vero cells, Shiga toxin protein synthesis inhibition reporter; in the data active means inhibition mostly above about 28%, no sharp cut-off; inactive means mostly below about 43%
Of the large screens only hits and unclear results are named; the others gave an inactive call. Unless noted, the call rests on the fitted dose curve; in most records, active means well fitted inhibition curve with a large enough effect; inconclusive means small, poorly fitted or top-dose-only effect, or another doubt; inactive means no such curve, though single readings can be large or run the other way.

Cc1[nH]c(-c2ccc3c(c2)OCO3)nc1C(=O)O	none (no result: Pf growth 48h)
Cc1cc2cc(C#N)c(N3CCN(S(C)(=O)=O)CC3)nc2cc1C	Pf growth 96h inconclusive
CCn1c(Cc2ccccc2)nnc1SCC(=O)Nc1ccccc1N1CCOCC1	Pf growth 96h 3.29µM, Pf growth 48h inconclusive
CC(=O)c1sc2nsc(SCCN3CCOCC3)c2c1N	Shiga inhibitor 28
Cc1cc(C2CC(=O)Nc3ccccc3S2)c(C)s1 (stereo not given)	none
CCOC(=O)NN1C(=O)c2ccccc2NC1c1cccs1 (stereo not given)	none
COc1ccc(C2(C)NC(=O)N(CC(=O)Nc3c(C)n(C)n(-c4ccccc4)c3=O)C2=O)cc1 (stereo not given)	none (no result: CHX counter, Shiga inhibitor)
COc1ccc(N(CC(=O)Nc2ccccc2C(F)(F)F)C2=NC3CS(=O)(=O)CC3S2)cc1 (stereo not given)	Pf growth 96h inconclusive, Pf growth 48h inconclusive
COC(=O)CCC(=O)OC1(C)C(=O)C2=CN(CC3CC3)C(c3ccc(OC)cc3)=CC2=C(Br)C1=O (stereo not given)	Pf growth 96h inconclusive, Pf growth 48h 13.1µM
Cc1ccc(S(=O)(=O)N2CCN(C(=O)COC(=O)c3ccc(Cl)nc3)CC2)c(C)c1	none (no result: CHX counter, Shiga inhibitor)
CC(=O)NC(C(=O)c1ccccc1)C(=O)c1ccccc1	none
CCCN(CCC)C(=O)c1cc2c(=O)[nH]c3ccc(C)cc3c2s1	Pf growth 48h inconclusive
Oc1ccc(N=C/C=C/c2ccc(Br)cc2)cc1-c1nc2ccccc2s1	CHX counter 36, Shiga inhibitor 40
Cc1ccc2c(C)c(C(=O)N3CCN(c4ncccn4)CC3)oc2c1C	none
CC(OC(=O)CSc1ccc(F)cc1)C(=O)NC1(C#N)CCCCC1 (stereo not given)	CHX counter 7.3
CN(Cc1nc(-c2cccs2)no1)CC1COCCO1 (stereo not given)	CHX counter 33, Pf growth 96h inconclusive, Shiga inhibitor 61
S=C(NCc1ccco1)Nc1ccc(Oc2ccccc2)cc1	CHX counter 34.4
COc1ccccc1-c1nnc(SCc2ccccn2)n1C	none
CCN1C(=O)/C(=C\c2cn(CCC#N)nc2-c2ccc(F)cc2)SC1=S	Pf growth 48h inconclusive
CNC(=S)N1N=C(c2ccc(Br)cc2)CC1c1ccc(OC)cc1 (stereo not given)	Pf growth 96h 10µM
Cc1ccc(C)c(S(=O)(=O)N2CCCOC2CNC(=O)C(=O)NCCc2ccco2)c1 (stereo not given)	Pf growth 96h 13.1µM
CC(=O)c1ccc(N2CCN(C(=O)CCCn3c(=S)[nH]c4cc5c(cc4c3=O)OCO5)CC2)cc1	Pf growth 48h 11.7µM
O=C(CCN1CCOCC1)NNC(=O)Nc1cccc(C(F)(F)F)c1	Pf growth 96h 10.4µM
COc1ccc(C2/C=C\CN(C(=O)C3CC3)C(C)C(=O)N2Cc2ccc(F)cc2)cc1 (stereo not given)	none (no result: Pf growth 96h, Pf growth 48h)
O=C(CSc1nnc(-c2cc3ccccc3cc2O)n1Cc1ccco1)c1ccc(F)cc1	Pf growth 96h inconclusive (no result: Pf growth 48h)
COc1ccccc1NC(=O)Nc1ccncc1	Pf growth 96h inconclusive
O=C(C1CCCCN1S(=O)(=O)c1ccccc1[N+](=O)[O-])N1CCCCC1 (stereo not given)	none
COc1ccc(-c2oc3ncnc(NCCCN4CCOCC4)c3c2-c2ccc(OC)cc2)cc1	Pf growth 48h 5.2µM
O=C(c1ccc(OC2CCN(C/C=C/c3ccccc3)CC2)cc1)N1CCCCC1	Pf growth 48h inconclusive
N#Cc1ccc(/C=N/NC(=O)c2cc(-c3cccs3)nc3ccccc23)cc1	CHX counter 22, Pf growth 96h inconclusive, Pf growth 48h inconclusive
FCCCOc1ccc(-c2ccnc(-c3ccccc3)n2)cc1	CHX counter 27.7, Shiga inhibitor 81.0
O=C1CC(=O)NC(SCC(=O)Nc2ccccc2[N+](=O)[O-])=N1	none
O=C(NCCSc1ccccc1)c1cccnc1	CHX counter 49.1, Shiga inhibitor 82.5
O=C(NNC(=O)c1ccc(NC(=O)c2ccccc2)cc1)c1ccccc1	Pf growth 96h inconclusive
COc1cccc(C(=O)O/N=C(\N)c2ccncc2)c1OC	CHX counter 35.2, Shiga inhibitor 26.9
O=C(CSc1nc2ccsc2c(=O)n1-c1ccc(Br)cc1)NCc1ccccc1	none (no result: Pf growth 96h, Pf growth 48h)
CC(CCc1ccccc1)NC(=O)COC(=O)c1ccc([N+](=O)[O-])cc1 (stereo not given)	none
COc1ccc(C(C)(C)C)cc1NC(=O)CCc1c(C)noc1C	Pf growth 96h inconclusive (no result: CHX counter, Shiga inhibitor)
CC(Sc1nnc(-c2ccco2)n1C)C(=O)N1C(C)CCCC1C (stereo not given)	Pf growth 48h inconclusive
O=C(O)CSCC(=O)N(c1ccccc1)c1ccccc1	Pf growth 96h inconclusive
Fc1ccc(C(OCCN2CCN(CCCc3ccccc3)CC2)c2ccc(F)cc2)cc1	Pf growth 48h 12µM (no result: CHX counter, Shiga inhibitor)
COc1ccc2nc(N3CCCC3)[nH]c2c1	CHX counter 19 (no result: Pf growth 96h)
CCCCCCCCNc1ncnc2ccccc12	Pf growth 96h 5.22µM (no result: Pf growth 48h)
CCc1c(C)sc(NC(=O)c2ccco2)c1C#N	CHX counter 37, Shiga inhibitor 69

Screening results (PubChem)
